{"source": "PubChem BioAssay (NCATS)", "note": "Records with an inconclusive call do not appear. Active and inactive are the calls of the source. Calls follow the shape of the dose curve; as a rule, active = well fitted cell-killing curve with a large enough effect; inconclusive = small, poorly fitted or top-dose-only effect, or effect the other way; inactive = no such curve, though single readings can be large or run the other way. Potency is read from the fitted curve at half-maximal effect.", "data": [{"assay": "Quantitative High-Throughput drug screen in 47 multiple myeloma cell lines against the NCATS MIPE library collection: KMS11_JCRBsus cell viability assay (AID 1919873); also: nearly all actives have a fitted effect of over 50% in size", "settings": "KMS11 myeloma viability, CellTiter-Glo ATP luminescence, 48 h; series mostly up to 45.8 µM; viability (% of control): at the top concentration", "in_short": "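500 cells/well; MIPE 4.0 drugs pin-transferred; 48 h, 37C, 5% CO2. CellTiter-Glo, 5 min RT, luminescence. Controls: DMSO 100%, media 0%.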", "values": [{"compound": "COc1ccc(Nc2cc(-c3cnc(N)nc3)nc(N3CCOCC3)n2)cn1", "Potency": "469 nM (active)"}, {"compound": "NC(=O)Nc1cc(-c2ccc(CN3CCOCC3)cc2)sc1C(N)=O", "Potency": "11800 nM (active)"}, {"compound": "CCc1cc(C(C)=NOCc2ccc(C3CCCCC3)c(C(F)(F)F)c2)ccc1CN1CC(C(=O)O)C1", "viability (% of control)": "104% (inactive)"}, {"compound": "CCCCCCCCCCCCCCCC(=O)OC[C@@H](NC(=O)C(Cl)Cl)[C@H](O)c1ccc([N+](=O)[O-])cc1", "viability (% of control)": "121% (inactive)"}, {"compound": "C[C@H](CCC(=O)O)[C@H]1CC[C@H]2[C@@H]3[C@H](O)C[C@@H]4C[C@H](O)CC[C@]4(C)[C@@H]3CC[C@]12C", "viability (% of control)": "86.3% (inactive)"}, {"compound": "Cc1cc(-c2nnc3n2CCCCC3)c(C)n1-c1ccccc1", "viability (% of control)": "91.4% (inactive)"}, {"compound": "Cc1ccc(-n2[nH]c(C)c(N=Nc3cccc(-c4cccc(C(=O)O)c4)c3O)c2=O)cc1C", "Potency": "23500 nM (active)"}, {"compound": "CC(C)(C)[N+]([O-])=Cc1ccc(S(=O)(=O)O)cc1S(=O)(=O)O", "viability (% of control)": "126% (inactive)"}, {"compound": "N#Cc1c(NC(=O)c2cccc3ccccc23)sc2c1CCCC2", "Potency": "148 nM (active)"}, {"compound": "C[C@@H](Cc1cc2c(c(C(N)=O)c1)N(CCCO)CC2)NCCOc1ccccc1OCC(F)(F)F", "viability (% of control)": "89.2% (inactive)"}, {"compound": "CCOC(=O)C=C[C@H](C[C@@H]1CCNC1=O)NC(=O)[C@@H](CC(=O)[C@@H](NC(=O)c1cc(C)on1)C(C)C)Cc1ccc(F)cc1", "viability (% of control)": "108% (inactive)"}, {"compound": "COc1ccc(C[C@@H](C)[C@@H](C)Cc2ccc(OC)c(OC)c2)cc1OC", "Potency": "132 nM (active)"}, {"compound": "N#Cc1c(C2CCNCC2)cc(-c2c(O)cccc2OCC2CC2)nc1N", "Potency": "18700 nM (active)"}, {"compound": "Cn1cc(C=CC(=O)c2cccc(F)c2)cc1C=CC(=O)NO", "Potency": "14800 nM (active)"}, {"compound": "COc1ccc2cc([S+]([O-])Cc3ncc(C)c(OC)c3C)nc2c1", "viability (% of control)": "108% (inactive)"}, {"compound": "Cc1ccc(O)c(C(CCN(C(C)C)C(C)C)c2ccccc2)c1", "note": "(stereo unspecified)", "viability (% of control)": "85.9% (inactive)"}, {"compound": "CN1CCc2c(c3ccccc3n2Cc2ccc(C(=O)NO)cc2)C1", "Potency": "20900 nM (active)"}, {"compound": "C=C(C)[C@@H]1CC[C@]2(C)CC[C@]3(C)[C@H](CC[C@@H]4[C@@]5(C)CC[C@H](O)C(C)(C)[C@H]5CC[C@]43C)[C@@H]12", "viability (% of control)": "131% (inactive)"}, {"compound": "CC(C)(C)[C@H](NC(=O)c1ccc(N)c(Cl)c1)C(=O)N1CCC[C@@H]1C(=O)N[C@H](C#N)CC(=O)O", "viability (% of control)": "102% [at 3.51 µM] (inactive)"}, {"compound": "NS(=O)(=O)OC[C@@H]1C[C@@H](n2ccc3c(N[C@H]4CCc5ccccc54)ncnc32)C[C@H]1O", "Potency": "296 nM (active)"}, {"compound": "COC(=O)[C@@H]1[C@H]2C[C@@H]3c4[nH]c5ccccc5c4CCN3C[C@@H]2CC[C@@H]1O", "viability (% of control)": "89.7% (inactive)"}, {"compound": "C[C@]12C=CC(=O)N[C@@H]1CC[C@H]1[C@H]3CC[C@@H](C(=O)Nc4cc(C(F)(F)F)ccc4C(F)(F)F)[C@@]3(C)CC[C@@H]12", "viability (% of control)": "95.5% (inactive)"}, {"compound": "OCCN1C[C@H](O)[C@@H](O)[C@H](O)[C@@H]1CO", "viability (% of control)": "107% (inactive)"}, {"compound": "O=C1NC(=O)[C@@H](c2cn3c4c(cccc24)CCC3)[C@H]1c1c[nH]c2ccccc12", "Potency": "118 nM (active)"}, {"compound": "COC(=O)[C@@H]1CC2=CC(=O)CC[C@]2(C)[C@@]23O[C@@H]2C[C@@]2(C)[C@H](CC[C@@]24CCC(=O)O4)[C@@H]13", "viability (% of control)": "127% (inactive)"}, {"compound": "CC[C@]12C=CCN3CC[C@@]4(c5cc([C@@]6(C(=O)OC)C[C@H]7C[C@@H](C(C)(F)F)CN(Cc8c6[nH]c6ccccc86)C7)c(OC)cc5N(C)[C@H]4[C@@](O)(C(=O)OC)[C@H]1OC(C)=O)[C@@H]32", "Potency": "2.6 nM (active)"}, {"compound": "CC(Oc1ccc(O)cc1)(P(=O)(O)O)P(=O)(O)O", "viability (% of control)": "113% (inactive)"}, {"compound": "CCOC(=O)C1=C(C)NC(=S)NC1c1cccc(O)c1", "note": "(stereo unspecified)", "Potency": "16.6 nM (active)"}, {"compound": "CC1(C)CC(O)CC(C)(C)N1[O]", "viability (% of control)": "118% (inactive)"}, {"compound": "O=C(O)c1ccc(Nc2ncc3c(n2)-c2ccc(Cl)cc2C(c2c(F)cccc2F)=NC3)cc1", "Potency": "132 nM (active)"}, {"compound": "O=C1NCCc2[nH]c(-c3ccncc3)cc21", "Potency": "5260 nM (active)"}, {"compound": "O=C(C=CC=Cc1ccc2c(c1)OCO2)N1CCCCC1", "viability (% of control)": "84.5% (inactive)"}, {"compound": "CC(O)(C#Cc1ccc2c(c1)N(c1nc(N)ncc1Cl)CC2)c1nccs1", "note": "(stereo unspecified)", "Potency": "18700 nM (active)"}, {"compound": "CCCCCN=C(N)NN=Cc1c[nH]c2ccc(OC)cc12", "Potency": "2640 nM (active)"}, {"compound": "O=C1CSC(=O)N1C(CCc1ccncc1)COc1ccc(-c2cccc([N+](=O)[O-])c2)cc1", "note": "(stereo unspecified)", "Potency": "11800 nM (active)"}, {"compound": "COc1ccnc2[nH]cc(C(=O)C(=O)N3CCN(C(=O)c4ccccc4)C[C@@H]3C)c12", "viability (% of control)": "112% (inactive)"}]}]}
